# Test results as given in ChEMBL document CHEMBL3988442, “University of Dundee, Small-Polar-MMV Screening Library” (2021).
# About 13,000 (27%) of roughly 48,000 compounds showed an effect of 50% or more. The list shows a part of the results.
# System: Wolbachia pipientis
# Assay: Anti-Wolbachia Cell-Based Screen
# Format: functional
# Design: scale not given: in the data most compounds retested in dose-response had high values
# Settings: 5 µM
row,SMILES,Percent Effect [%]
1,CN1CC2(CCN(C(=O)Cc3ccc(O)c(F)c3)CC2)CC1=O,-5.557
2,CCc1nc(NS(=O)(=O)c2cc(C)ccc2Br)no1,-0.5408
3,CS(=O)(=O)N1CCC(Oc2ccc(C(=O)NCCC(N)=O)cc2Cl)CC1,-24.14
4,COc1cc(C(=O)N2CCO[C@H]3[C@H](OCC4CC4)CC[C@@H]32)ccc1F,35.93
5,Cc1ccc(C(CNC(=O)c2c(C)noc2C(C)C)N(C)C)cc1 (stereo not given),95.03
6,O=C(N1CCOCC1)N1CCN(c2ccc(Cl)nn2)C(=O)C1,98.36
7,O=C(CN1CCSCC1c1ccccc1)N1CCCC1 (stereo not given),-1.528
8,CC(C(=O)NCc1ccc(N2CCNC(=O)C2)cc1)c1cccs1 (stereo not given),88.68
9,Cc1ccc(C(=O)NCCCn2cncn2)c(=O)[nH]1,0.33
10,CC(=O)c1cccc(NC(=O)CN2CCCCC2C(=O)N2CCCC2)c1 (stereo not given),-9.292
11,O=S(=O)(C1CC1)N1CCc2ncc(Cn3cncn3)n2CC1,-7.39
12,C=C(C)COc1cccc(CNC(COC)c2ccnn2C)c1 (stereo not given),4.309
13,CN(CCc1noc(C2CC2)n1)C(=O)CCc1cc2n(n1)CCCNC2,5.558
14,Cc1ccc(N2CCCC(NCc3ccc(Cl)o3)C2)nn1 (stereo not given),93.48
15,CS(=O)(=O)NC[C@H]1Cn2c(-c3ccccc3)cnc2CO1,-16.47
16,Cc1ccc(C)c(C(=O)NCC(c2cccn2C)N2CCCCCC2)c1 (stereo not given),114.5
17,COCc1nccc(C2CCCN(Cc3cccc(F)c3)C2)n1 (stereo not given),-13.68
18,Cc1ccc(N2C[C@H](C(=O)N3CCOCC3)[C@@H]3CCO[C@@H]3C2)nn1,-2.103
19,N#Cc1c(Cl)nsc1NCc1ccc(N2CCC(CO)CC2)cc1,-1.187
20,CC(C)N1CC2(CCC1=O)CCN(C(=O)c1cccc(F)c1F)CC2,-11.17
21,COc1cnc(N2CCCN(Cc3ccc(F)cc3)CC2)nc1,0.06599
22,N#Cc1cccc(-c2ncnn2CC2(O)CCCCC2)c1,2.299
23,Cn1ccc(NC(=O)Cc2cccc(F)c2)n1,-26.85

row,SMILES,Percent Effect [%]
1,Cn1ccc2c(-c3ccc(NC4CC4)nn3)ccnc21,-7.533
2,COc1ccc2c(ccn2CCC(=O)Nc2n[nH]c(CC(C)C)n2)c1,106.4
3,NCc1cn(-c2ccccc2C(=O)NCc2ccccc2Cl)cn1,137.2
4,O=C(COCC1CC1)N1CCSCC1,-4.058
5,CN1CCCC(C(=O)N2CCC(Oc3ccc(C#N)cn3)CC2)C1 (stereo not given),3.335
6,Cc1csc(C2CCCCN2C(=O)c2cc(C3CC3)[nH]n2)n1 (stereo not given),105.1
7,COC1CN(C(=O)CC(C)C)CCC(=O)N(C)c2ccccc21 (stereo not given),94.68
8,Cc1cccc(Oc2ccccc2CNC(=O)C2CCC(=O)NC2)c1 (stereo not given),96.69
9,CCc1noc(CN2CCN(C(=O)N(C)C)CC2)n1,-9.661
10,Cc1ccccc1CC(=O)N1CCc2c(ncnc2N2CCOCC2)C1,2.572
11,N#Cc1ccnc(N2CCN(CC(O)c3ccc(F)cc3)CC2)c1 (stereo not given),-11.77
12,O=C(O)C(F)(F)F.O=C(O)c1c(-c2cncnc2)ncc2c1CCN(CC1CCOC1)C2 (stereo not given),114.1
13,Cc1cnccc1CN1CC[C@@](C)(O)[C@H](Oc2cccc(F)c2)C1,113.3
14,Cc1noc(CCCC(=O)Nc2cc(C(F)(F)F)c[nH]c2=O)n1,11.68
15,Nc1cc(C(=O)N2CCCC3(C=Cc4ccccc4O3)CC2)ccn1 (stereo not given),-15.12
16,O=C(CN1CCOC(Cn2cncn2)C1)NC(C1CC1)C1CC1 (stereo not given),-5.3
17,CC(C)Cc1noc(CC2CCS(=O)(=O)C2)n1 (stereo not given),-7.316
18,c1cnn(CC2CCCCN2c2ncnc3sccc23)c1 (stereo not given),-1.869
19,CCn1cc(NC(=O)NCCN2CCc3ccccc3C2)cn1,123.6
20,CCS(=O)(=O)NCc1cc(Br)c(OC)c(OC)c1,-0.2028
21,CCCn1cc(C(=O)N2CCCC2(C)c2nc(C)cc(C)n2)cn1 (stereo not given),137.7
22,CCCc1cc(NCc2ccc(CO)cc2)n2nccc2n1,-5.904
23,CN1CCO[C@@H]2CN(S(=O)(=O)c3ccccc3F)CC[C@@H]2C1.O=C(O)C(F)(F)F,-5.27

row,SMILES,Percent Effect [%]
1,CN(Cc1ccco1)C(=O)CN1CCCC1Cn1cccn1 (stereo not given),-1.962
2,O=C(O)c1ccc(C2CCCN(Cc3ccc(-c4cc[nH]n4)o3)C2)cc1 (stereo not given),112.5
3,COCCCN(C)C1CCCN(Cc2noc(C)n2)C1 (stereo not given),-3.028
4,Cc1ccc(CNCCS(=O)(=O)N2CCOCC2)cc1C,-37.41
5,O=C(O)c1ccc2[nH]cc(CN3CCOCC3)c2c1,-9.058
6,O=C(CCS(=O)(=O)C1CCCC1)NCCc1cccnc1,3.812
7,c1cc(-c2c[nH]c([C@@H]3COCCN3Cc3csnn3)n2)ccn1,7.154
8,Cn1ccnc1CN1C[C@@H](CN2CCCCC2)[C@@H](CO)C1,-0.1943
9,CCNc1cc2c(nn1)CCN(C(=O)c1cc3c(s1)CCOC3)C2,6.196
10,Cc1cnn(CC(=O)NCC2(O)CCCc3ccccc32)c1 (stereo not given),-1.481
11,NC(=O)c1sc2ccccc2c1C1CCN(S(=O)(=O)N2CCOCC2)C1 (stereo not given),162.8
12,COCCn1ccc2ccc(C(=O)O)cc21,99.17
13,C[C@@H](NC(=O)c1cnccn1)c1c(-c2ccc(Cl)cc2)noc1C(=O)O.Cl,-1.348
14,O=C(NCCCn1ccnc1)N1CCCC1c1cccs1 (stereo not given),8.272
15,CC(C)COCCC(=O)Nc1c(-c2ccc(F)cc2)ncn1C,34.39
16,CCOC(=O)CNC(=O)C1OC(c2ccccc2)=NN1C(C)=O (stereo not given),105.7
17,Cc1csc(CNC(=O)N(C)Cc2ccc3c(c2)OCO3)n1,-4.172
18,Cc1nc(N2CCCCC2)ncc1-c1cc(=O)[nH]c(N2CCCC2)n1,-11.82
19,O=C(O)C(F)(F)F.c1cc(CN2Cc3nnn(CC4CC4)c3C(COCC3CC3)C2)co1 (stereo not given),1.787
20,O=C(NCc1sc2ccccc2c1Cl)c1cc2n(n1)CCNC2,92.76
21,CCc1nc(CCNC(=O)NC2CCSCC2)cs1,5.983
22,CCC1=N[C@@]2(CC[C@@H]3CN(S(=O)(=O)N(C)C)C[C@@H]32)C(=O)N1CC(C)C,-19.59
23,CN(C(=O)c1cccc(NCc2cccs2)c1)C(C1CC1)C1CC1,113

row,SMILES,Percent Effect [%]
1,Cc1cc(CN(C)C(=O)NC2CCCC2)no1,-3.677
2,CCN(c1ccccc1)S(=O)(=O)c1cc(C(=O)O)cc2c1CCC2,1.015
3,CC(C)n1ncc2c1NC(=O)C(C#N)C21CCCCC1 (stereo not given),14.23
4,COc1ccccc1N1CC(NC(=O)c2cc(C(C)C)nn2C)CC1=O (stereo not given),186.5
5,COc1cc(CNC(=O)Nc2nnc(C3CC3)s2)ccc1O,-2.048
6,CC(C)OCCOCC(O)CN(C)C(=O)Nc1ccc(F)cc1Cl (stereo not given),-7.203
7,O=C(O)c1cc(-n2cc3c(n2)CCC3)cc(S(=O)(=O)N2CCOCC2)c1,-7.127
8,Cc1ccc(Oc2ncccc2CNC2Cc3ccccc3C2)cn1,12.49
9,C=C1C(C)(C)[C@H]2CC[C@]1(C(=O)N1CCC(n3cc(CCO)nn3)CC1)C2,95.18
10,O=C(C1CCOCC1)N1CCc2ncnc(-c3ccc(F)cc3)c2CC1,-7.65
11,O=C(c1cnc(Cc2c(Cl)cccc2Cl)nc1O)N1CCNCC1,20.47
12,Cn1ccnc1CN1CCC2(CC1)Cc1ccccc1CNC2=O.O=C(O)C(F)(F)F,103.5
13,Cc1n[nH]c(C(=O)NCc2ccnc(OCC(F)(F)F)c2)c1Br,-11.41
14,Cc1ccc2c(c1)C1(CCN(C(=O)C3CC3)CC1)CC2N1CCOCC1.O=C(O)C(F)(F)F (stereo not given),4.954
15,Cc1cnc2n(c1=O)C(CC(=O)NCc1cccnc1)CS2 (stereo not given),115
16,Cc1ccc(NC2CCN(C(=O)COc3ccccc3)CC2)nn1,80.33
17,COc1ccc(Oc2ncccc2NC(=O)N2CCOC(C)C2)cc1 (stereo not given),2.088
18,CCN1Cc2ccccc2CC2(CCN(C(=O)N(C)C)CC2)C1=O,108.4
19,O=C(NC1CC1)[C@H]1C[C@H]2OCC[C@H]2N(Cc2ccco2)C1,-4.068
20,COc1ccc(C(=O)N2CCC(Oc3ccc(C)cc3)(C(=O)O)CC2)o1,-8.575
21,c1cn2c(n1)CO[C@@H](CNCc1ccc3c(c1)OCO3)C2,-4.812
22,O=C(C[S+]([O-])Cc1c(F)cccc1Cl)N1CCc2sccc2C1 (stereo not given),13.7
23,CC(=O)N1CCCC(C(=O)N2CCN(Cc3cc(C)on3)CC2)C1 (stereo not given),8.609

row,SMILES,Percent Effect [%]
1,COC(=O)[C@@H]1C[C@@H](NC(=O)CN2C(=O)N(C)Cc3ccccc32)CN1C,-9.28
2,CCc1[nH]ncc1C(=O)N1CCCN(Cc2cnn(C(C)C)c2)CC1,-9.524
3,Cc1nccc(N2CCCC(C)(c3[nH]ncc3C(N)=O)C2)n1 (stereo not given),108.3
4,Cc1cnn(CCC(=O)N2CCCC(c3cc(C(N)=O)[nH]n3)C2)c1 (stereo not given),5.057
5,COc1ccc(COCC(O)CNC(=O)c2cnc(C)cn2)cc1 (stereo not given),4.456
6,Cc1ccc(CN2C[C@@H]3CN(CC4CCOCC4)CCO[C@@H]3C2)s1.O=C(O)C(F)(F)F.O=C(O)C(F)(F)F,-6.305
7,COCC1c2nnn(CC3CC3)c2CCN1C(=O)N1CCCC1 (stereo not given),-0.306
8,CS(=O)(=O)c1cc(Cl)cnc1C1CCN(C(=O)C2CCOCC2)CC1,98
9,CCc1nc(CN(C)C2CCN(CCOc3ccccc3)C2)no1 (stereo not given),109.8
10,CC(C)N1CC(C(=O)NCCOc2ccc3c(c2)OCO3)CC1=O (stereo not given),7.499
11,Cc1oc(-c2ccccc2)nc1CC(=O)NC1=NCCS1,-12.38
12,CCc1cc(NCCNC(=O)c2cccnc2)n2nc(C)c(C)c2n1,18.31
13,CCOCCCNC(=O)c1cc(Br)c2c(c1)OCCO2,-17.45
14,CCN1CCC(CC(=O)NC[C@H]2CCc3ccccc3O2)CC1,15.83
15,CCOc1ccc(CC(=O)Nc2cnccc2SCCCO)cc1,9.652
16,CCC(NC(=O)c1cnc(N(C)C)nc1C)c1ccc(S(C)(=O)=O)cc1 (stereo not given),-15.6
17,Cc1cc(=O)[nH]c(NC2CCN(S(=O)(=O)c3ccccc3)CC2)n1,124.4
18,Cc1nc(-c2cccc(C#N)c2)nn1CC1(O)CCCCC1,-14.51
19,Cn1cc(CNC(=O)NCCOc2ccc(F)c(F)c2)cn1,-13.41
20,Cc1nc(C2CCN(C(=O)c3cnc(N(C)C)nc3)CC2)c2sccn12,121.8
21,CCOc1cccc(NCc2cnc(N3CCN(C)CC3)nc2)n1,6.944
22,CC(C)N1CCCn2nc(C(=O)NCc3ccccc3F)cc2C1,-19.91
23,COc1cc(N2CC[C@@H]3O[C@H](C(=O)NCC4CC4)C[C@@H]32)ncn1,97.06
